# Reference: the supplement of paper PMC9135407
# Values joined by “and” are separate entries in the source; they are usually repeats but may differ in a detail not shown here. Equal entries are not always repeated. Structures can show the parent of a compound that is named as a salt. Hit rate of the full screen: of about 5,800 compounds, about 620 (11%) showed activity. This excerpt belongs to a sample that is enriched for actives. Values without a mark were called inactive.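 The calls were made as follows: active = score above a cut-off or among the top three wells of a plate; in these data no inactive exceeds 0.85.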
# Tested on: primary human hepatic stellate cells (donor 1)
# Assay: scaled lipid accumulation score (0 = DMSO-like, 1 = nortriptyline-like); higher = stronger HSC inactivation (lipid re-accumulation), active = hit call of the paper
# Conditions: 48 h
# Description: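 Primary lipid accumulation screen in primary human hepatic stellate cell myofibroblasts (donor 1, passage 8) in 384-well plates. 100 nL of library compound was pin-transferred into 30 µL medium in duplicate, and cells were treated for 48 h. The 'Scaled' score combines distance from plate baseline, toxicity and reproducibility penalties, and is normalised to nortriptyline (positive) and DMSO (negative) controls on each plate. A hit is defined as scaled >0.85 or among the top 3 wells per plate.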
# [1] = library stock concentration: 10 mM
# [2] = library stock concentration: 1 mM
# [3] = library stock concentration: 3.33 mM
# [4] = library stock concentration: 80 uM
# [5] = library stock concentration: 400 uM
# [6] = library stock concentration: 2 mM
structure (smiles),measurement,setting,value
CC(C(C)N1CC(=O)NC(=O)C1)N1CC(=O)NC(=O)C1 (stereo not drawn),scaled lipid accumulation score,library stock concentration: 17.7 mM,≤ -0.012
C=N[C@@H](C(=O)N[C@@H]1C(=O)N2[C@@H]1SC(C)(C)[C@@H]2C(=O)O)c1ccccc1 [Metampicillin sodium salt],scaled lipid accumulation score,,≤ 0
CC(=O)Oc1c(C)cccc1C(=O)O,scaled lipid accumulation score,[1],≤ 0
CCCCC[C@@](C)(O)/C=C/[C@@H]1[C@@H](C/C=C\CCCC(=O)OC)[C@@H](O)C[C@H]1O [15(R)-15-methyl Prostaglandin F2.alpha. methyl ester],scaled lipid accumulation score,[2],≤ 0
Cn1cc(CNCC2CCN(c3ncc(C(=O)NO)cn3)CC2)c2ccccc21 [listing 1 of 2 here],scaled lipid accumulation score,[3],0.478
CN1CCc2c(c3ccccc3n2Cc2ccc(C(=O)NO)cc2)C1 [Tubastatin A HCl],scaled lipid accumulation score,[3],≤ 0
same,scaled lipid accumulation score,[1],0.218
Cn1cc(CNCC2CCN(c3ncc(C(=O)NO)cn3)CC2)c2ccccc21 [listing 2 of 2 here],scaled lipid accumulation score,[1],0.985 (active)
CN1CCc2c(c3ccccc3n2Cc2ccc(C(=O)NO)cc2)C1 [Tubastatin A],scaled lipid accumulation score,[3],≤ 0
same,scaled lipid accumulation score,[1],≤ 0
O=C(C[S+]([O-])Cc1ccco1)NC/C=C\COc1cc(CN2CCCCC2)ccn1 (stereo not drawn) [Lafutidine],scaled lipid accumulation score,[3],≤ 0
same,scaled lipid accumulation score,[1],≤ 0
C=CCc1ccccc1OCC(O)CNC(C)C (stereo not drawn) [Alprenolol HCl],scaled lipid accumulation score,library stock concentration: 8 mM,0.203
C=CCc1ccccc1OCC(O)CNC(C)C (stereo not drawn) [Alprenolol hydrochloride],scaled lipid accumulation score,,0.634
same,scaled lipid accumulation score,[1],0.5
N=C(CC(O)COc1ccccc1-c1ccccc1)N1CCCCC1 (stereo not drawn),scaled lipid accumulation score,[1],0.781
CC(COc1ccccc1Cc1ccccc1)N1CCCCC1.O=P(O)(O)O (stereo not drawn),scaled lipid accumulation score,[1],1.02 (active)
O=c1ncc(F)c[nH]1 [5-fluoro-2-pyrimidone],scaled lipid accumulation score,[1],≤ 0
CC1CCN=C(N)C1 (stereo not drawn) [2-Imino-4-methylpiperidine (acetate)],scaled lipid accumulation score,[2],0.011
N#C/C(=C\c1ccc(O)c(O)c1)C(=O)NCCCCc1ccccc1,scaled lipid accumulation score,[1],≤ 0
CCCCCOc1ccccc1C(O)CC#CCCCC(=O)OC (stereo not drawn),scaled lipid accumulation score,[2],0.022
CNS(=O)(=O)CCc1ccc2[nH]cc(C3CCN(C)CC3)c2c1 [Naratriptan hydrochloride],scaled lipid accumulation score,[1],0.019
Br.CN1CCC[C@@H]1Cc1c[nH]c2ccc(CCS(=O)(=O)c3ccccc3)cc12 [Eletriptan hydrobromide],scaled lipid accumulation score,[1],0.912 (active)
CNS(=O)(=O)CCc1ccc2[nH]cc(C3CCN(C)CC3)c2c1 [Naratriptan],scaled lipid accumulation score,[3],≤ 0
same,scaled lipid accumulation score,[1],≤ 0
CN1CCC[C@@H]1Cc1c[nH]c2ccc(CCS(=O)(=O)c3ccccc3)cc12 [Eletriptan HBr],scaled lipid accumulation score,[3],0.194
same,scaled lipid accumulation score,[1],0.202
CN1CCC[C@@H]1Cc1c[nH]c2ccc(CCS(=O)(=O)c3ccccc3)cc12 [Eletriptan hydrobromide],scaled lipid accumulation score,[1],0.624
COC(=O)N[C@H](C(=O)N1CCC[C@H]1c1ncc(-c2ccc(-c3ccc(-c4cnc([C@@H]5CCCN5C(=O)[C@@H](NC(=O)OC)C(C)C)[nH]4)cc3)cc2)[nH]1)C(C)C [listing 1 of 2 here],scaled lipid accumulation score,[1],1.04 (active)
COC(=O)N[C@H](C(=O)N1CCC[C@H]1c1ncc(-c2ccc(-c3ccc(-c4cnc([C@@H]5CCCN5C(=O)[C@@H](NC(=O)OC)C(C)C)[nH]4)cc3)cc2)[nH]1)C(C)C [listing 2 of 2 here],scaled lipid accumulation score,[3],0.322
CCCCC[C@H](O)/C=C/[C@@H]1C2C[C@H](CCCCC(=O)O)O[C@@H]2C[C@H]1O (stereo partly drawn) [6.beta.-Prostaglandin I1],scaled lipid accumulation score,[2],0.004
CC(N)(Cc1ccc(O)c(O)c1)C(=O)O (stereo not drawn),scaled lipid accumulation score,[1],≤ 0
CC(C)CN1CCC(CNCc2ccc(C#CC(C)(C)O)s2)CC1,scaled lipid accumulation score,[1],0.671 (active)
Cc1c(C)c2c(c(C)c1O)CCC(C)(CCCC(C)C(=O)O)O2 (stereo not drawn),scaled lipid accumulation score,[2],≤ 0
C[C@H]1C[C@H]2[C@@H]3CCC4=CC(=O)C=C[C@]4(C)[C@H]3C(=O)C[C@]2(C)[C@@]1(O)C(=O)CO [Meprednisone],scaled lipid accumulation score,[3],0.055
same,scaled lipid accumulation score,[1],≤ 0
Cc1cc(NC(=O)Nc2ccc(N(C)C)cc2)c2cc(F)cc(F)c2n1,scaled lipid accumulation score,[3],0.007
same,scaled lipid accumulation score,[1],0.001 and ≤ -0.006
Cc1ccc(F)c(NC(=O)Nc2ccc(-c3cccc4[nH]nc(N)c34)cc2)c1 [listing 1 of 2 here],scaled lipid accumulation score,[1],1.08 (active)
Cc1ccc(F)c(NC(=O)Nc2ccc(-c3cccc4[nH]nc(N)c34)cc2)c1 [listing 2 of 2 here],scaled lipid accumulation score,[4],0.001
same,scaled lipid accumulation score,[5],≤ -0.009 and ≤ -0.005
same,scaled lipid accumulation score,[6],0.233 and 0.419
same,scaled lipid accumulation score,[1],0.446
Cc1ccc(F)c(NC(=O)Nc2ccc(-c3cccc4[nH]nc(N)c34)cc2)c1 [Linifanib (ABT-869)],scaled lipid accumulation score,[3],≤ 0
same,scaled lipid accumulation score,[1],≤ 0
CCCCCCCCCCCCC(=O)NC1CCOC1=O [N-tridecanoyl-L-Homoserine lactone],scaled lipid accumulation score,[2],≤ 0
COc1cccc(C=NCCN=Cc2cccc(OC)c2[O-])c1[O-].[Cl-].[Mn+3],scaled lipid accumulation score,[3],≤ 0
same,scaled lipid accumulation score,[1],0.234
Cc1ccc(/C=N/NC(=O)c2ccccc2Oc2ccccc2)o1,scaled lipid accumulation score,[1],≤ -0.001
CN(C)C(=O)n1nnnc1Cc1ccc(-c2ccccc2)cc1,scaled lipid accumulation score,[1],0.554
O=C(Nc1c[nH]nc1-c1nc2ccc(CN3CCOCC3)cc2[nH]1)NC1CC1 [listing 1 of 2 here],scaled lipid accumulation score,[4],0.613
same,scaled lipid accumulation score,[5],0.259
same,scaled lipid accumulation score,[6],0.562 and 0.591
same,scaled lipid accumulation score,[3],0.59
same,scaled lipid accumulation score,[1],0.791 and 0.755 and 0.681
O=C(Nc1c[nH]nc1-c1nc2ccc(CN3CCOCC3)cc2[nH]1)NC1CC1 [listing 2 of 2 here],scaled lipid accumulation score,[5],0.877 (active)
O=C(NC1CCOCC1)c1ccc(-c2cc(-c3c[nH]nc3-c3ccccn3)ccn2)cc1,scaled lipid accumulation score,[3],≤ 0
same,scaled lipid accumulation score,[1],≤ 0
CCCCC[C@H](O)/C=C/[C@H]1[C@@H]2CO[C@@H](C2)[C@@H]1C/C=C\CCCC(=O)O,scaled lipid accumulation score,[2],≤ 0
"O=P(O)(O)O[C@@H]1[C@H](O)[C@H](O)[C@@H](OP(=O)(O)O)[C@H](OP(=O)(O)O)[C@H]1O [D-myo-Inositol-1,4,5-triphosphate (sodium salt)]",scaled lipid accumulation score,[2],0.018
CC(C)(OCc1nn(Cc2ccccc2)c2ccccc12)C(=O)O [Bindarit],scaled lipid accumulation score,[3],≤ 0
same,scaled lipid accumulation score,[1],≤ 0
CN(C)CCCOc1nn(Cc2ccccc2)c2ccccc12 [Benzydamine HCl],scaled lipid accumulation score,[3],0.13
CN(C)CCCOc1nn(Cc2ccccc2)c2ccccc12.Cl [Benzydamine HCl],scaled lipid accumulation score,[1],1.08 (active)
CN(C)CCCOc1nn(Cc2ccccc2)c2ccccc12 [Benzydamine hydrochloride],scaled lipid accumulation score,,0.652
same,scaled lipid accumulation score,library stock concentration: 5.8 mM,0.429
"COc1cc2c(cc1Cc1cccc(Cl)c1F)c(=O)c(C(=O)O)cn2[C@H](CO)C(C)C [Elvitegravir (GS-9137, JTK-303)]",scaled lipid accumulation score,[3],≤ 0
same,scaled lipid accumulation score,[1],≤ 0
O=C(O)CCCCCCC1C(=O)N(Cc2ccccc2)C(=O)N1NCC(O)C1CCCCC1 (stereo not drawn),scaled lipid accumulation score,[2],≤ 0
CCCn1cc(-c2ccnc(NC3CCN(Cc4cccnc4)CC3)n2)c(C)n1,scaled lipid accumulation score,[1],0.91 (active)
COC(=O)C[C@](O)(CCCC(C)(C)O)C(=O)O[C@@H]1C(OC)=C[C@]23CCCN2CCc2cc4c(cc2[C@H]13)OCO4 [Homoharringtonine],scaled lipid accumulation score,[1],1.27 (active)
O=C1O/C(=C/Br)CCC1c1cccc2ccccc12 (stereo not drawn) [Bromoenol lactone],scaled lipid accumulation score,[2],≤ 0
O=c1[nH]c(C2CCCN2)nc2c1oc1ccc(Cl)cc12 (stereo not drawn),scaled lipid accumulation score,[4],≤ 0
same,scaled lipid accumulation score,[5],0.055
same,scaled lipid accumulation score,[6],≤ 0
same,scaled lipid accumulation score,[1],≤ 0
O=C(O)CCC/C=C\C[C@@H]1[C@@H](/C=C/[C@@H](O)C2CCCCC2)[C@H](O)C[C@@H]1O [15-cyclohexyl pentanor Prostaglandin F2.alpha.],scaled lipid accumulation score,[2],≤ 0
CCCCC/C=C\C/C=C\C/C=C\C/C=C\CCCCCC(=O)O [Adrenic Acid],scaled lipid accumulation score,[2],≤ 0
O=C(Nc1ccccc1-c1cn2c(CN3CCNCC3)csc2n1)c1cnc2ccccc2n1,scaled lipid accumulation score,[3],0.121
same,scaled lipid accumulation score,[1],0.384
CCOC(=O)[C@H](CCc1ccccc1)N[C@@H](C)C(=O)N1[C@H](C(=O)O)C[C@H]2CCCC[C@@H]21 [Trandolapril],scaled lipid accumulation score,[1],0.059 and 0.177
CCCCCC(=O)/C=C/[C@@H]1[C@@H](CCCCCCC(=O)O)[C@@H](O)C[C@H]1O [15-keto Prostaglandin F1.alpha.],scaled lipid accumulation score,[2],≤ 0
Cc1cnc(CNC(=O)c2c(=O)c3ccc(N4CCCN(C)CC4)nc3n3c2sc2ccccc23)cn1,scaled lipid accumulation score,[4],≤ 0
same,scaled lipid accumulation score,[5],≤ 0
same,scaled lipid accumulation score,[6],≤ 0
same,scaled lipid accumulation score,[1],≤ 0
CC(CN(C)C)CN1c2ccccc2CCc2ccccc21.O=C(O)/C=C\C(=O)O (stereo not drawn) [Trimipramine maleate],scaled lipid accumulation score,[1],0.877 (active)
CCOC(=O)[C@H](CCc1ccccc1)N[C@H]1CCc2ccccc2N(CC(=O)O)C1=O [Benazepril hydrochloride],scaled lipid accumulation score,[1],≤ -0.027 and 0.038
CC(CN(C)C)CN1c2ccccc2CCc2ccccc21 (stereo not drawn) [Trimipramine maleate salt],scaled lipid accumulation score,,0.27
CCOC(=O)[C@H](CCc1ccccc1)N[C@H]1CCc2ccccc2N(CC(=O)O)C1=O [Benazepril HCl],scaled lipid accumulation score,[3],≤ 0
same,scaled lipid accumulation score,[1],≤ 0
COc1ccc2c(c1)N(C[C@H](C)CN(C)C)c1ccccc1S2 [Methotrimeprazine maleat salt],scaled lipid accumulation score,,0.642
CCOC(=O)[C@H](CCc1ccccc1)N[C@H]1CCc2ccccc2N(CC(=O)O)C1=O,scaled lipid accumulation score,[1],≤ 0
CC(CN(C)C)CN1c2ccccc2CCc2ccccc21 (stereo not drawn) [Trimipramine maleate],scaled lipid accumulation score,library stock concentration: 4.9 mM,0.715
same,scaled lipid accumulation score,[1],0.647
CC(CN(C)C)CN1c2ccccc2Sc2ccccc21.O=C(O)C(O)C(O)C(=O)O (stereo not drawn) [Trimeprazine tartrate],scaled lipid accumulation score,library stock concentration: 4.5 mM,0.915 (active)
CC(CN(C)C)CN1c2ccccc2Sc2ccccc21 (stereo not drawn) [Trimeprazine tartrate],scaled lipid accumulation score,,0.689
same,scaled lipid accumulation score,[1],0.834
